Data published in PubChem BioAssay AID568 (Sanford-Burnham Center for Chemical Genomics, 2006).
In all, about 83,000 compounds went through this assay and fewer than 10 were called active. The rule behind the calls is not given here. Not all results are given here. Results with a measured potency or affinity are listed apart.

Target: Heat shock cognate 71 kDa protein (Homo sapiens) (UniProt P11142)
Experiment: small molecules displacing fluorescent ligand from Hsc70 – biochemical, fluorescence polarization, primary screen (AID 568)
Conditions: mP, at 20 µM, active compounds read high

Heat shock cognate 71 kDa protein (Homo sapiens), sequence (P11142 whole entry, looked up): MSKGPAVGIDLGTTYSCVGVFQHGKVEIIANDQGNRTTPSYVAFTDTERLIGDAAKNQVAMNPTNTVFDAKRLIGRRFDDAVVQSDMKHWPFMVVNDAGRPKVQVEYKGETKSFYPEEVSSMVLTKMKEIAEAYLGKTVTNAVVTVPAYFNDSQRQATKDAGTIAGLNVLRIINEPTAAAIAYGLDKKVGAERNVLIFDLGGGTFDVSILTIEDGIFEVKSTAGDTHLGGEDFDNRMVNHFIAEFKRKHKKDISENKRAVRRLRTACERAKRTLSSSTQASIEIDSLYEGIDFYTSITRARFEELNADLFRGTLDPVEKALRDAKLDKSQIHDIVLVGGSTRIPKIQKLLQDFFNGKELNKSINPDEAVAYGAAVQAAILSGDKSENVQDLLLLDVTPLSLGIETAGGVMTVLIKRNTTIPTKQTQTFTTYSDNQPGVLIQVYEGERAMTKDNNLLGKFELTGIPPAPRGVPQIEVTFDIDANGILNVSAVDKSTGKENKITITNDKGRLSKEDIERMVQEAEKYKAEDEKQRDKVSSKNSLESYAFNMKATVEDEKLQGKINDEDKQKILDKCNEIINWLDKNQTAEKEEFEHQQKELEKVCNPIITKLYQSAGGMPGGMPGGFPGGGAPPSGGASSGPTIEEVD
Heat shock cognate 71 kDa protein (Homo sapiens), sequence (P11142 whole entry, looked up): as above

SMILES | displacement
COc1ccc(S(=O)(=O)NCC2CCC(C(=O)N3CCC4(CC3)OCCO4)CC2)cc1 (stereo not drawn) | -1.2% (inactive)
CC1CCN(c2nc(-c3ccccc3)c(C#N)c(=O)[nH]2)CC1 | -1.1% (inactive)
C=CCn1c(O)c(C(CC)=Nc2ccccc2NC(=O)CC)c(=O)[nH]c1=O | 0% (inactive)
NC(=O)CSc1nnc(CCc2nc3ccccc3[nH]2)n1-c1ccccc1 | -0.4% (inactive)
COC(=O)c1ccc(Nc2nc(C)cc(=O)[nH]2)cc1 | -5.8% (inactive)
Cc1occc1C(=O)Nc1cc(C(C)(C)C)on1 | -3.1% (inactive)
CCn1c(=O)n(CC)c2cc(S(=O)(=O)Nc3ccccc3C)c(C)cc21 | 0.5% (inactive)
CCOC(=O)N1CCN(C(=O)c2ccc(N3C(=O)c4ccccc4C3=O)cc2)CC1 | -0.7% (inactive)
O=C1OCC(Cn2c3ccccc3c3ccccc32)O1 (stereo not drawn) | 4.8% (inactive)
O=C(CN1C(=O)c2cccc3cccc1c23)N1CCN(Cc2ccc3c(c2)OCO3)CC1 | -5.5% (inactive)
CC(C)C(=O)Nc1cc(=O)[nH]c2ncnn12 | -7.6% (inactive)
CCN1C(=O)Cc2cc(S(=O)(=O)N3CCOCC3)ccc21 | 7% (inactive)
N#Cc1cn(CC(=O)N2CCCC2)c2ccccc12 | -2.4% (inactive)
Clc1ccc(OCCn2cnc3ccccc32)c(Cl)c1 | -4% (inactive)
CCC(CC)C(=O)NCc1ccccc1Cl | 0.3% (inactive)
Cc1ccc(S(=O)(=O)/N=C2/C=C(C3C(=O)CC(C)(C)CC3=O)C(=O)c3ccccc32)cc1 | 4% (inactive)
Cc1ccc(C(=O)COc2nc(C)cc(C)c2C#N)cc1 | 3.2% (inactive)
Cc1cc(=O)n2nc(N3CCCC(C(=O)NCCCN4CCc5ccccc5C4)C3)sc2n1 (stereo not drawn) | 3% (inactive)
CC(C)OC(=O)C1CC=CCC1C(=O)Nc1ccc(Cl)cc1 (stereo not drawn) | 0.4% (inactive)
CCc1nnc(NC(=O)CSc2nnnn2C)s1 | -1.1% (inactive)
CC(C)CCNC(=O)c1ccc2c(c1)ncn2C1CCCCC1 | 0.7% (inactive)
Oc1ccccc1CNCCCNCc1ccccc1O | -1.3% (inactive)
COc1ccccc1N1C(=O)CC(Sc2nc(C)cc(C)n2)C1=O (stereo not drawn) | 0.9% (inactive)
COC(=O)c1ccc(NC(=O)CCN2CCN(CCC(=O)Nc3ccc(C(=O)OC)cc3)CC2)cc1 | 2.6% (inactive)
Cc1cc(C)c2c(N)c(S(=O)(=O)Cc3ccccc3)sc2n1 | 3.8% (inactive)

SMILES | displacement
O=C(O)CCN1C(=O)C2CCCCC2C1=O (stereo not drawn) | -0.4% (inactive)
Cc1ccc(OCC2Cn3c(nc4c3c(=O)n(C)c(=O)n4C)O2)cc1 (stereo not drawn) | 1.1% (inactive)
COc1ccc(OC)c(-n2nnnc2SCC(=O)O)c1 | 4.6% (inactive)
CCC(=O)N(Cc1cc2ccccc2[nH]c1=O)C(C)C | 7% (inactive)
Cc1ccc2c(c1)NCC(C(=O)NCc1ccccc1)O2 (stereo not drawn) | 1.6% (inactive)
CCc1cccc(NS(=O)(=O)c2ccc3c(c2)oc(=O)n3C)c1 | 1.5% (inactive)
CC1(c2ccc(OC(F)F)cc2)NC(=O)N(CC(=O)Nc2ccc3c(c2)OCO3)C1=O (stereo not drawn) | -2.6% (inactive)
Cc1cccc(C)c1NC(=O)NC1(C(=O)NCCCN2CCOCC2)CCCCC1 | -2.5% (inactive)
Cc1noc(C)c1COC(=O)CCCc1nc2ccccc2s1 | 0.6% (inactive)
COc1ccc(C(=O)Nc2ccc3oc(-c4cccc(F)c4)nc3c2)cc1OC | 2.4% (inactive)
Cc1ccc(/C=N/NC(=O)CC2N=C(Cc3ccccc3)NNC2=O)cc1 (stereo not drawn) | -1.6% (inactive)
CN1C(=S)SC(/[N+]([O-])=C\c2ccco2)C1(C)C (stereo not drawn) | -8.3% (inactive)
CCOC(=O)c1sc(NC(=O)C2CCCO2)c(C(=O)OC)c1C (stereo not drawn) | 2.1% (inactive)
Cc1ccc(-c2cc3nc(C)cc(NCc4ccco4)n3n2)cc1 | -12.6% (inactive)
CCOC(=O)N1CCC(N2C(=O)c3ccccc3C2Nc2ccc(Cl)cn2)CC1 (stereo not drawn) | 0% (inactive)
CCC(=O)N1CCc2cc(Br)cc(S(=O)(=O)NCC3CCCO3)c21 (stereo not drawn) | 5.2% (inactive)
COc1ccc(-c2nnc3sc(CCN4C(=O)c5ccccc5C4=O)nn23)cc1 | -0.6% (inactive)
O=C(N1CCN(c2ccccc2)CC1)C(F)(F)C(F)(F)F | 8.8% (inactive)
CCOC(=O)CCSCC(=O)Nc1cc(C)on1 | 4.3% (inactive)
Cc1ccc(NCc2nnc(SCC(=O)OC3CCCCC3)o2)c(C)c1 | -6.7% (inactive)
CCN1CCN(C(=O)c2sc3nc(C)nc(N4CCC(C)CC4)c3c2C)CC1 | -3.6% (inactive)
CN(c1ccccc1)C(c1ccc(F)cc1)c1nnnn1C1CCCC1 (stereo not drawn) | -4.6% (inactive)
CCOC(=O)c1ccc(COC(=O)CNC(=O)CNC(=O)c2ccc(OC)cc2)o1 | -3.7% (inactive)
CC(C)C(c1nnnn1Cc1ccc(F)cc1)N1CCSCC1 (stereo not drawn) | -2.2% (inactive)
COc1ccc(CCN2CNc3c(c(=O)n(C)c(=O)n3C)C2)cc1 | 0.1% (inactive)

SMILES | displacement
O=C(CSc1nnc(-c2ccncc2)n1CC1CCCO1)NCc1ccccc1 (stereo not drawn) | -0.2% (inactive)
O=C(Nc1ccc(N2CCOCC2)cc1)c1cccc(S(=O)(=O)N2CCC(Cc3ccccc3)CC2)c1 | -1.4% (inactive)
Cc1ccc(OCC(=O)Nc2cc(-c3nn4c(C)nnc4s3)ccc2C)cc1 | 4.5% (inactive)
Clc1ccc(/C=N/c2c(-c3ccco3)nc3ccccn23)cc1 | 3.7% (inactive)
CC(NC(=O)c1ccc(CS(=O)(=O)c2cccc(C(F)(F)F)c2)o1)c1ccc2c(c1)OCCO2 (stereo not drawn) | -1.8% (inactive)
COc1ccc(C(=O)Oc2cccnc2)cc1 | -4.3% (inactive)
Cc1ccc(C)c2c1[nH]c1ccccc12 | 1.5% (inactive)
CC(C)Cc1cc(C(=O)N2N=C(C(F)F)CC2(O)C(F)F)c2ccccc2n1 (stereo not drawn) | 1.5% (inactive)
COc1cc2cc(C(c3nnnn3C3CCCC3)N3CCCCCC3)c(=O)[nH]c2cc1OC (stereo not drawn) | -5% (inactive)
COCCN1C(=O)c2ccccc2C(C(=O)NCCN(C)C)C1c1ccc(F)cc1 (stereo not drawn) | -4.9% (inactive)
CCCCn1c(=O)n(CC(=O)Nc2ccc(C)c(Cl)c2)c(=O)c2c1ncn2Cc1ccco1 | -21.2% (inactive)
CCOc1ccc(CC(C(=O)NN)C(=O)NN)cc1CN(C)C | 2.3% (inactive)
COc1ccc(Br)cc1CNC(=O)C1CCCN(S(C)(=O)=O)C1 (stereo not drawn) | -2% (inactive)
OC(COc1ccc2c(c1)OCO2)CN1CCc2ccccc2C1 (stereo not drawn) | 1.3% (inactive)
COCCNC(=O)C(c1ccc(C)o1)N(Cc1ccco1)C(=O)c1snc(C(N)=O)c1N (stereo not drawn) | 5.3% (inactive)
CC1=CN2C(=NC(=O)CC2(C)C(=O)N(CC(=O)NC2CCCC2)c2ccccc2C)C=C1 (stereo not drawn) | -1.4% (inactive)
CC(=O)OCCn1c(Br)nc2c1c(=O)[nH]c(=O)n2C | 4.4% (inactive)
Cc1nc2c(C(=O)N3CCCCC3)cnn2c(C)c1Cc1ccccc1F | 2.6% (inactive)
COC(=O)[C@H](Cc1ccccc1)NC(=O)N1CCC(C)CC1 | -1.3% (inactive)
CN1CCN(S(=O)(=O)c2ccc(N3CCN(S(=O)(=O)/C=C/c4ccccc4)CC3)nc2)CC1 | -5.3% (inactive)
Cn1cnnc1SCCC(=O)Nc1ccc(Cl)cc1 | 4.9% (inactive)
CC1CCCCC1NC(=O)Cn1ncc2ccccc21 (stereo not drawn) | -0.3% (inactive)
CCC(Sc1nc2n[nH]c(C)c2c(=N)n1-c1cccc(Cl)c1C)C(=O)N(CC)CC (stereo not drawn) | -7.7% (inactive)
Cc1ccc(-c2noc(C3CCCN(C(=O)c4ccccc4)C3)n2)o1 (stereo not drawn) | 1.4% (inactive)
CCc1ccc2nc(NC3=NCN(CCOC)CN3)nc(C)c2c1 | 0.7% (inactive)

SMILES | displacement
Cc1ccc(N2CN=C(c3ccccc3)NC2=S)cc1 | -3.8% (inactive)
CCOC(=O)c1ccc(NC(=O)CSc2nc(C)cc(=O)[nH]2)cc1 | -2.1% (inactive)
O=C(NC1CCCCCCC1)c1ccco1 | -2.6% (inactive)
Cc1c(/C=C/C(=O)c2cccs2)cnn1C | 0.7% (inactive)
CCOc1cccc(C(=O)Nc2ccc(N(CC)CC)cc2)c1 | -1.7% (inactive)
O=C1c2ccsc2SCCN1Cc1ccc(Cl)cc1 | 3.5% (inactive)
Nc1ccccc1SCc1cn2cccnc2n1 | -0.9% (inactive)
CC(C)[C@H](NC(=O)OC(C)(C)C)c1nnc(SCc2cccc(F)c2)o1 | 6.2% (inactive)
CC(C)(C)c1ccc(-c2nnc(SCCN3C(=O)c4ccccc4C3=O)o2)cc1 | -4.1% (inactive)
CCCn1nnc(NC(=O)c2ccccc2Br)n1 | -4.1% (inactive)
Cc1ccc2nc(NC(=O)c3cccs3)sc2c1 | 1.4% (inactive)
Cc1ccccc1-n1c(=O)cc(N2CCN(C(=O)c3ccco3)CC2)[nH]c1=O | -0.4% (inactive)
COc1ccc2[nH]cc(C(=O)CN3CCN(C(=O)c4ccco4)CC3)c2c1 | -1.6% (inactive)
COc1ccc(C2C(C(=O)NC(C)C)c3ccccc3C(=O)N2C)cc1OC (stereo not drawn) | -8.3% (inactive)
COc1ccc(C(=O)CN2C(=O)c3ccccc3C2=O)c(OC)c1C | -1.2% (inactive)
O=C(CC12CC3CC(CC(C3)C1)C2)NCO | -2.2% (inactive)
CCCCOCC(O)Cn1c(C)nc2ccccc21 (stereo not drawn) | -2.3% (inactive)
CN=C1SC(CC(=O)Nc2cccc(Cl)c2Cl)C(=O)N1C (stereo not drawn) | 0% (inactive)
COc1nc(OC)nc(N2CCCCCC2)n1 | 7.4% (inactive)
c1cncc(-c2nc3cc(Cc4ccc5oc(-c6cccnc6)nc5c4)ccc3o2)c1 | -0.1% (inactive)
COCCCn1c(SCC(=O)Nc2ccc3c(c2)OCCO3)nnc1-c1ccoc1C | -9.3% (inactive)
Cn1cccc1Cc1nnc(SCC(=O)NCc2ccccc2)n1-c1ccc(F)cc1 | 1.3% (inactive)
CC(C)CC(=O)Nc1ccc(-c2cn3ccsc3n2)cc1 | 3% (inactive)
